Measured values as given in the supplement of paper PMC8728848.
This is one part of a sample in which the strongest signals are shown more often than they occur.

Key:
Experiment in all cases: glycan array binding signal (z-score within array); higher = stronger binding
Conditions in all cases: glycan notation: IUPAC condensed, linker removed
[1] = target: Fuc(a1-2)Gal(b1-4)GlcNAc(b1-3)Gal(b1-4)GlcNAc(b1-2)Man(a1-3)[Fuc(a1-2)Gal(b1-4)GlcNAc(b1-3)Gal(b1-4)GlcNAc(b1-2)Man(a1-6)]Man(b1-4)GlcNAc(b1-4)GlcNAc
Method in brief: (§1)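 Glycan array data came from 3228 arrays in the Consortium for Functional Glycomics database, and only arrays with an available protein sequence were kept. Glycan names were put into IUPAC-condensed notation, and columns mapping to the same glycan were averaged. The binding signal is a within-array Z-score, averaged across arrays of one protein sequence run at different concentrations or buffers and across linkers. A negative Z-score can be read as non-binding.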

[2] = target: Fuc(a1-2)Gal6S(b1-3)GlcNAc6S
Method in brief: as §1

[3] = target: Fuc(a1-2)[Gal(a1-3)]Gal(b1-4)[Fuc(a1-3)]GlcNAc(b1-3)GalNAc
Method in brief: as §1

[4] = target: Fuc(a1-2)[Gal(a1-4)]Gal(b1-4)GlcNAc
Method in brief: as §1

[5] = target: Fuc(a1-2)[GalNAc(a1-3)]Gal(b1-4)GlcNAc(b1-3)Gal(b1-4)GlcNAc(b1-3)Gal(b1-4)GlcNAc
Method in brief: as §1

[6] = target: Gal(a1-3)Gal(b1-3)GlcNAc(b1-6)GalNAc
Method in brief: as §1

[7] = target: Gal(a1-3)Gal(b1-4)GlcNAc
Method in brief: as §1

[8] = target: Gal(a1-3)Gal(b1-4)GlcNAc(b1-2)Man
Method in brief: as §1

[9] = target: Gal(a1-4)GlcNAc
Method in brief: as §1

[10] = target: Gal(a1-6)Glc
Method in brief: as §1

[11] = target: Gal(b1-3)Gal
Method in brief: as §1

[12] = target: Gal(b1-3)GalNAc(a1-3)[Fuc(a1-2)]Gal(b1-4)GlcNAc
Method in brief: as §1

[13] = target: Gal(b1-3)GalNAc(b1-4)Gal(b1-4)Glc
Method in brief: as §1

[14] = target: Gal(b1-3)GlcNAc(a1-6)Gal(b1-4)GlcNAc
Method in brief: as §1

[15] = target: Gal(b1-3)GlcNAc(b1-3)Gal(b1-4)GlcNAc
Method in brief: as §1

[16] = target: Gal(b1-3)GlcNAc(b1-3)Gal(b1-4)GlcNAc(b1-6)[Gal(b1-3)GlcNAc(b1-3)]Gal(b1-4)Glc
Method in brief: as §1

[17] = target: Gal(b1-4)GlcNAc(b1-2)[Gal(b1-4)GlcNAc(b1-6)]Man(a1-6)[GlcNAc(b1-4)][Gal(b1-4)GlcNAc(b1-2)Man(a1-3)]Man(b1-4)GlcNAc(b1-4)GlcNAc
Method in brief: as §1

[18] = target: Gal(b1-4)GlcNAc(b1-3)Gal(b1-4)GlcNAc(b1-2)Man(a1-3)[Gal(b1-4)GlcNAc(b1-3)Gal(b1-4)GlcNAc(b1-2)Man(a1-6)]Man(b1-4)GlcNAc(b1-4)GlcNAc
Method in brief: as §1

[19] = target: Gal(b1-4)GlcNAc(b1-3)Gal(b1-4)GlcNAc(b1-3)Gal(b1-4)GlcNAc(b1-3)Gal(b1-4)GlcNAc(b1-3)Gal(b1-4)GlcNAc(b1-2)Man(a1-3)[Gal(b1-4)GlcNAc(b1-3)Gal(b1-4)GlcNAc(b1-3)Gal(b1-4)GlcNAc(b1-3)Gal(b1-4)GlcNAc(b1-3)Gal(b1-4)GlcNAc(b1-2)Man(a1-6)]Man(b1-4)GlcNAc(b1-4)[Fuc(a1-6)]GlcNAc
Method in brief: as §1

[20] = target: Gal(b1-4)GlcNAc(b1-3)GalNAc
Method in brief: as §1

[21] = target: Gal(b1-4)GlcNAc(b1-3)[GlcNAc(b1-6)]Gal(b1-4)GlcNAc
Method in brief: as §1

[22] = target: Gal4S(b1-4)GlcNAc
Method in brief: as §1

[23] = target: Gal6S(b1-3)GlcNAc6S
Method in brief: as §1

[24] = target: Gal6S(b1-4)Glc6S
Method in brief: as §1

[25] = target: Gal6S(b1-4)GlcNAc6S
Method in brief: as §1

[26] = target: GalNAc(b1-3)Gal(a1-4)Gal(b1-4)GlcNAc(b1-3)Gal(b1-4)Glc
Method in brief: as §1

[27] = target: GalNAc(b1-3)GalNAc
Method in brief: as §1

[28] = target: GalNAc(b1-4)GlcNAc(b1-2)Man
Method in brief: as §1

[29] = target: GlcA(b1-6)Gal
Method in brief: as §1

[30] = target: GlcNAc(a1-4)Gal(b1-4)GlcNAc(b1-3)Gal(b1-4)GlcNAc
Method in brief: as §1

[31] = target: GlcNAc(b1-2)Man(a1-3)[GlcNAc(b1-4)][GlcNAc(b1-2)Man(a1-6)]Man(b1-4)GlcNAc(b1-4)[Fuc(a1-6)]GlcNAc
Method in brief: as §1

[32] = target: GlcNAc(b1-2)[GlcNAc(b1-4)]Man(a1-3)[GlcNAc(b1-2)Man(a1-6)]Man(b1-4)GlcNAc(b1-4)GlcNAc
Method in brief: as §1

[33] = target: GlcNAc(b1-3)Gal(b1-4)GlcNAc
Method in brief: as §1

[34] = target: GlcNAc(b1-3)Gal(b1-4)GlcNAc(b1-2)Man(a1-3)[GlcNAc(b1-3)Gal(b1-4)GlcNAc(b1-2)Man(a1-6)]Man(b1-4)GlcNAc(b1-4)GlcNAc
Method in brief: as §1

[35] = target: GlcNAc(b1-3)Gal(b1-4)GlcNAc(b1-3)Gal(b1-4)GlcNAc(b1-3)Gal(b1-4)GlcNAc(b1-2)[GlcNAc(b1-3)Gal(b1-4)GlcNAc(b1-3)Gal(b1-4)GlcNAc(b1-3)Gal(b1-4)GlcNAc(b1-6)]Man(a1-6)[GlcNAc(b1-3)Gal(b1-4)GlcNAc(b1-3)Gal(b1-4)GlcNAc(b1-3)Gal(b1-4)GlcNAc(b1-2)Man(a1-3)]Man(b1-4)GlcNAc(b1-4)[Fuc(a1-6)]GlcNAc
Method in brief: as §1

[36] = target: GlcNAc(b1-3)[GlcNAc(b1-4)][GlcNAc(b1-6)]GlcNAc
Method in brief: as §1

[37] = target: Man(a1-6)Man
Method in brief: as §1

[38] = target: Neu5Ac(a2-3)Gal(b1-3)[Fuc(a1-4)]GlcNAc(b1-3)Gal(b1-4)[Fuc(a1-3)]GlcNAc
Method in brief: as §1

[39] = target: Neu5Ac(a2-3)Gal(b1-4)GlcNAc(b1-2)Man(a1-3)[Neu5Ac(a2-3)Gal(b1-4)GlcNAc(b1-2)Man(a1-6)]Man(b1-4)GlcNAc(b1-4)GlcNAc
Method in brief: as §1

[40] = target: Neu5Ac(a2-3)Gal(b1-4)GlcNAc(b1-3)Gal(b1-4)GlcNAc(b1-6)[Gal(b1-3)]GalNAc
Method in brief: as §1

[41] = target: Neu5Ac(a2-3)Gal(b1-4)[Fuc(a1-3)]GlcNAc(b1-3)Gal
Method in brief: as §1

[42] = target: Neu5Ac(a2-3)Gal(b1-4)[Fuc(a1-3)]GlcNAc(b1-3)Gal(b1-4)[Fuc(a1-3)]GlcNAc(b1-3)Gal(b1-4)[Fuc(a1-3)]GlcNAc
Method in brief: as §1

[43] = target: Neu5Ac(a2-6)Gal(b1-4)GlcNAc(b1-2)Man(a1-6)Man(b1-4)GlcNAc(b1-4)GlcNAc
Method in brief: as §1

[44] = target: Neu5Ac(a2-6)Gal(b1-4)GlcNAc(b1-3)[Neu5Ac(a2-6)Gal(b1-4)GlcNAc(b1-6)]GalNAc
Method in brief: as §1

[45] = target: Neu5Ac(a2-8)Neu5Ac(a2-3)Gal(b1-3)GalNAc(b1-4)[Neu5Ac(a2-8)Neu5Ac(a2-3)]Gal(b1-4)Glc
Method in brief: as §1

B1: Epa22 (Candida glabrata) (protein)
chain: MGSSHHHHHHSSGLVPRGSHMKRALSSQNPFGYPIGCSPQSTNVIPGLTMELYSYPIVSGTPPNCYDASYVDPEYPRTGYLKRKMIGKSTGVTGSLNYKFSVEKACMVKYGNLPAGYNYNEPLTVSNFTMLLYGYFKPQTSGIHTFFVNADDLLYINFGAGNAFDCCKREDSKFKLGEYVAYDIWHVDSSKNKVSLNLEKDVYYPIRMFFNNIGKDSSLDLSFSVNGAVEHITDFSGYLYSVPDQPDACPAPIGYDTTCK
What does the source list for B1?
glycan array binding signal (z-score) [1]: -0.382; glycan array binding signal (z-score) [2]: 5.1; glycan array binding signal (z-score) [3]: -0.345; glycan array binding signal (z-score) [4]: 4.5; glycan array binding signal (z-score) [5]: -0.366; glycan array binding signal (z-score) [6]: 3.74; glycan array binding signal (z-score) [7]: 5.2; glycan array binding signal (z-score) [8]: 4.75; glycan array binding signal (z-score) [9]: 5.91; glycan array binding signal (z-score) [10]: 6.63; glycan array binding signal (z-score) [11]: 1.3; glycan array binding signal (z-score) [12]: -0.36; glycan array binding signal (z-score) [13]: 0.34; glycan array binding signal (z-score) [14]: 0.491; glycan array binding signal (z-score) [15]: -0.148; glycan array binding signal (z-score) [16]: -0.145; glycan array binding signal (z-score) [17]: -0.288; glycan array binding signal (z-score) [18]: 0.073; glycan array binding signal (z-score) [19]: -0.231; glycan array binding signal (z-score) [20]: -0.023; glycan array binding signal (z-score) [21]: -0.387; glycan array binding signal (z-score) [22]: -0.182; glycan array binding signal (z-score) [23]: 5.95; glycan array binding signal (z-score) [24]: 4.93; glycan array binding signal (z-score) [25]: 4.56; glycan array binding signal (z-score) [26]: -0.336; glycan array binding signal (z-score) [27]: -0.424; glycan array binding signal (z-score) [28]: -0.393; glycan array binding signal (z-score) [29]: 5.98; glycan array binding signal (z-score) [30]: -0.413; glycan array binding signal (z-score) [31]: -0.35; glycan array binding signal (z-score) [32]: -0.368; glycan array binding signal (z-score) [33]: -0.312; glycan array binding signal (z-score) [34]: -0.39; glycan array binding signal (z-score) [35]: -0.37; glycan array binding signal (z-score) [36]: -0.383; glycan array binding signal (z-score) [37]: -0.371; glycan array binding signal (z-score) [38]: -0.409; glycan array binding signal (z-score) [39]: -0.356; glycan array binding signal (z-score) [40]: -0.248; glycan array binding signal (z-score) [41]: -0.385; glycan array binding signal (z-score) [42]: -0.375; glycan array binding signal (z-score) [43]: -0.426; glycan array binding signal (z-score) [44]: -0.246; glycan array binding signal (z-score) [45]: -0.003
